Screening data deposited in PubChem by National Center for Advancing Translational Sciences (NCATS).
TRb SRC2 PPI – TRbeta-SRC2 interaction inhibition. 280,000 compounds, 0.065% hits. TRbeta-SRC2 peptide binding, fluorescence polarization; receptor liganded with 1 µM T3. AID 1469. Potency, µM (highest dose often 106 µM), most hits filed as inhibitors. P10828; active = well fitted inhibition curve with a large enough effect; inconclusive = small, poorly fitted or top-dose-only effect, or effect the other way; also: nearly all actives have a fitted effect of over 50% in size
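Assay buffer: 20 mM Tris-HCl, 100 mM NaCl, 10% glycerol, 1 mM EDTA, 0.01% NP-40, 1 mM DTT, 1 uM T3, 5% DMSO; TRb LBD 0.6 uM, Texas Red SRC2 20 nM; FP after 5 hr.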
RGS12 GoLoco inh – RGS12 GoLoco-Gai1 interaction inhibition; Gai1:RGS12 GoLoco peptide FP, rhodamine, 10 min; Potency, µM (titrated, usually from 61.6 µM), usual class: inhibitors; 230,000 compounds, 0.44% hits; AID 880; active = well fitted inhibition curve with a large enough effect, not every such curve was filed as active; inactive = no such curve, though single readings can be large or run the other way; also: nearly all actives have a fitted effect of over 30% in size
Target sequence (P63096 whole entry, looked up): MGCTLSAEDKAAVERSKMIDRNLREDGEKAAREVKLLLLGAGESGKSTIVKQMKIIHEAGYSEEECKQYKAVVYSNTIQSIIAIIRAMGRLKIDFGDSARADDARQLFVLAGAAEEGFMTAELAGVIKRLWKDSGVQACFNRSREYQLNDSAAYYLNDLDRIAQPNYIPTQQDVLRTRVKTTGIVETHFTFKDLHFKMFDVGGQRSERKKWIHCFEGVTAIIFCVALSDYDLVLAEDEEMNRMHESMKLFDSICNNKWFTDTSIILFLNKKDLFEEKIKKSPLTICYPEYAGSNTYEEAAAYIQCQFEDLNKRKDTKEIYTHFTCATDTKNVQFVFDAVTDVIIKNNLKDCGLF
TexasRed fluor – alters Texas Red total fluorescence, flagging assay interference. TRb/SRC2 Texas Red total fluorescence interference. Potency, µM (top dose mostly 106 µM). 280,000 compounds, 0.29% hits; active = well fitted curve in either direction with a large enough effect; inconclusive = small, poorly fitted or top-dose-only effect
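Flags fluorescent or light-absorbing compounds by total fluorescence, S + 2P, at 555 nm excitation and 632 nm emission. Mixture: 20 nM Texas Red SRC2 peptide, 0.6 uM human TRb LBD, 1 uM T3, 5% DMSO; compound exposure 5 h at ambient temperature.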
FBPA coupling cs – counter-screen for Giardia aldolase inhibitors: coupling enzyme system; AID 2472; activity change, negative = inhibition, % at 58.2 µM, hits read low; 290,000 compounds, 0.67% hits; coupling enzyme system counterscreen, AmpLite Red fluorescence; in the data active = activity change below about -30%
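Coupling enzymes only (glyceraldehyde-3-phosphate) + compound, at 57.5 uM final, 10 min RT; add substrate/coupling/AmpLite Red mix, 20 min RT; fluorescence ex 525/em 598 nm. Actives flag coupling-system interference.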
Numbers stand for hits; 0 = inactive; ? = inconclusive; - = no result given; ! = not active in a repeat; [ ] = dose if it differs, or a comment. This is a sample that favours compounds with a hit; in the whole collection about 0.93% have one here.

SMILES	TRb SRC2 PPI	RGS12 GoLoco inh	TexasRed fluor	FBPA coupling cs
CC(C)(N=C=O)c1cccc(C(C)(C)N=C=O)c1	0	-	0	-
O=C1CCCCCCCCCCC1	0	-	0	-
NC(=S)c1ccc[n+]([C@@H]2O[C@@H](COP(=O)([O-])OP(=O)(O)OC[C@H]3O[C@@H](n4cnc5c(N)ncnc54)[C@H](OP(=O)(O)O)[C@H]3O)C(O)C2O)c1 (some centres not stated)	0	0	0	-
Cc1ccc(-n2c(C)cc(C(=O)CSc3nncs3)c2C)cc1	0	0	0	-33
Cc1ccc(NC(=S)Nc2cccc3cnccc23)cc1	0	0	0	-38
Oc1cc(O)cc(/C=C/c2ccc(O)c(O)c2)c1	?	0	50.1µM![quencher]	0
CC(C)(C)c1nnc(NC(=O)c2ccc(Cl)nc2)s1	0	0	0	-36.3
CC(C)C(=O)OCC(C)(C)C(O)C(C)C (configuration not stated)	0	-	0	-
CC[n+]1c(/C=C/Nc2ccccc2)sc2ccccc21	?	0	45µM[fluorescent]	0
O=C(O)C1CCN(C(=O)c2cccc3ccccc23)CC1	-	-	-	0
C=C(C)C(=O)OC[C@@H]1CCC[N@+]2(C)CCCCC12 (some centres not stated)	0	0	0	0
Cc1sc2ncn(CC(=O)N(C)c3cccc(C(F)(F)F)c3)c(=O)c2c1S(=O)(=O)N1CCN(c2ncccn2)CC1	0	-	0.0794µM[quencher]	-
Cc1cccc(N2CCN(C(=O)C3CCN(c4ncnc5c4nc4n5CCCCC4)CC3)CC2C)c1 (configuration not stated)	0	-	20µM[quencher]	0
Cc1ccc(OCCSc2nc3ccccc3n2CC(=O)N2CCCCC2)c(C)c1	0	-	0	-
COc1ccccc1C(=O)NC(=S)N1CCCc2ccccc21	0	0	0	-38.6
CN(C)c1cc(Cl)c2nonc2c1N	?	0	0	-30
O=C1S/C(=C\c2ccc(N3CCOCC3)o2)C(=O)N1Cc1ccc(F)cc1	0	0	0	-35.6
CCN1C(C(=O)c2ccccc2)=C(OC(=O)COc2ccc(C)cc2)c2ccccc2S1(=O)=O	0	-	?	-
CC(=O)N1CCn2c3c(c4cc(C)ccc42)CCCC31 (configuration not stated)	0	0	0	0
COc1ccc(Cl)cc1NC(=O)CN1C(=O)C(C)(C)c2cc(S(=O)(=O)N3CCCCC3)ccc21	0	-	0	-
CN(C)c1ccc(C(=C2C=CC(=[N+](C)C)C=C2)c2ccc(N(C)C)cc2)cc1	100µM	0	0	-58
C[C@@](O)(/C=C/[C@H]1CC=CC(=O)O1)[C@@H](C[C@@H](O)\C=C/C=C\C=C\CO)OP(=O)(O)O	0[11.2 µM]	0[14.2 µM]	0[11.2 µM]	0
COC(=O)CCC(=O)OC1(C)C(=O)C=C2C=C(C3CC3)N(C3CC3)C=C2C1=O (configuration not stated)	?	0[14.2 µM]	0[11.2 µM]	-47!
O=C1C(=O)N2C(=C1C(=O)N1CCCCCC1)c1ccccc1CC21CCCC1	0	0	0	0
O=S(=O)([N-]c1nc2ccccc2nc1-[n+]1ccc(CCCc2ccccc2)cc1)c1cccs1	0	0	0	0
SMILES	TRb SRC2 PPI	RGS12 GoLoco inh	TexasRed fluor	FBPA coupling cs
CC(=O)c1ccc(NC(=S)Nc2cccc3cnccc23)cc1	0	0	0	-62
[N-]=C=C1C(=S)NC(=O)[C@H]([n+]2ccccc2)[C@H]1c1ccc(Cl)cc1	0	0	0	0
CCc1cccc(CC)c1NC(=S)/C(=C(\[O-])c1ccc(Cl)s1)[n+]1ccccc1	0	0	0	0
COc1cccc(CNC(=O)C2CCCN(c3ncnc4onc(-c5ccc(F)cc5)c34)C2)c1 (configuration not stated)	0	-	0	-
CCOC(=O)C1=C(C)NC(C)=C(C(=O)OC)[C@@H]1c1cccc([N+](=O)[O-])c1	0	0	0	0
CCN1CC2=C(OC(N)=C(C#N)C2c2ccccc2)/C(=C\c2ccccc2)C1 (configuration not stated)	44.7µM	0	44.7µM[fluorescent]	0
COc1cc(OC)c(Nc2cc(C)nc3ncnn23)cc1Cl	0	-	0	-
CO[C@@H]1/C=C\O[C@@]2(C)Oc3c(C)c(O)c4c(c3C2=O)C(=N[C@H]2CC[C@H](O)O[C@@H]2C)C=C(NC(=O)/C(C)=C\C(=O)[C@@H]2C[C@@H]2[C@@H](O)[C@H](C)[C@@H](O)[C@H](C)[C@H](OC(C)=O)[C@@H]1C)C4=O	-	0[14.2 µM]	-	-
O=C(NCc1ccccc1)C1CCN(C(=O)c2cnn(-c3ccccc3)c2-n2cccc2)CC1	0	-	32µM[quencher]	-
COc1ccc(C(=O)Oc2ccc[nH]c2=O)cc1	0	0	0	0
COCc1[nH]nc2c1C(c1c(F)cccc1Cl)C(C#N)=C(N)O2 (configuration not stated)	0	0	0	-39
CCOC(=O)c1cnc2ccc(OC)cc2c1Nc1ccc(OCc2ccccc2Cl)cc1	0	-	?	-
COc1cccc(CNC(=O)Cc2csc3ccccc23)c1OC	0	-	0	-
Cc1c(C=O)c(Cl)n(C)c(=O)c1C#N	0	0	0	-46
COc1cccc(-c2cc(=O)c3cc(O)ccc3o2)c1	0	0	0	0
CCOC(=O)N1CCN(C(=O)Nc2cccc3ccccc23)CC1	0	0	0	0
CCOC(=O)O[C@@H](C)OC(=O)[C@@H]1N2C(=O)[C@@H](NC(=O)[C@@H](N)c3ccccc3)[C@H]2SC1(C)C	0	0	0	0
CCOC(=O)c1ccc(NC(=O)c2oc3c(c2C)-c2nn(Cc4ccccc4Cl)cc2CC3)cc1	0	-	0	-
C[N+]1(C2CCC3CCC2C3O)CCCC1 (configuration not stated)	0	16µM	0	0
O=C(Cn1c(-c2cccs2)cc2ccccc21)NCCCN1CCN(c2ccc(F)cc2)CC1	?	-	63µM[quencher]	-
CCOC(=O)/C(=N/Nc1ccc(OC)cc1)N1CCCc2ccccc21	0	0	0	-42
O=S(=O)(NCCc1csc2nc(-c3ccc(Cl)cc3)nn12)c1ccc(Oc2ccccc2)cc1	0	-	0	-
CCc1cccc(C)c1NC(=O)CN1C(=O)C2(SCC(=O)N2c2cccc(F)c2)c2ccccc21 (configuration not stated)	0	-	20µM[quencher]	-
Cc1ccc(C2=C/C(=C/c3cccnc3)C(=O)O2)c(C)c1	0	0	0	-35
O=Nc1c(O)[nH]c2ccc(F)cc12	0	0	0	0
SMILES	TRb SRC2 PPI	RGS12 GoLoco inh	TexasRed fluor	FBPA coupling cs
O=C(Nc1nnc(S(=O)(=O)N2CCCC2)s1)c1ccc(F)cc1	0	-	0	-
CCN(CC)c1ccc(/C=c2\sc3nc4ccccc4n3c2=O)c(O)c1	0	0	50µM[fluorescent]	0
O=C(O)c1ccc(Nc2cc(Cl)c3nonc3c2[N+](=O)[O-])cc1	0	14.1µM	0	0
COc1ccc(NC(=O)CN2C(=O)CCn3nc(-c4cccn4C)cc32)cc1Cl	0	-	0	-
CCCCCCCC/C=C\CCCCCCCC(=O)OC	0	-	0	-
O=C1OC(c2ccc(Cl)cc2)=C/C1=C/c1cccnc1	-	-	-	0
Cc1ccc(NC(=S)N2CCOCC2)cc1	0	0	0	0
c1ccc2[nH]c(CN3CCOCC3)nc2c1	0	0	0	0
CC1(C)CC(OC(=O)CCCCCCCCC(=O)OC2CC(C)(C)NC(C)(C)C2)CC(C)(C)N1	0	-	0	-
CC(=O)Nc1ccc(-c2csc(NC(=O)C3CC(=O)N(c4ccc5c(c4)OCCO5)C3)n2)cc1 (configuration not stated)	0	0	0	-35
O=C(Nc1nnc(S(=O)(=O)N2CCCCC2)s1)c1ccc(F)cc1	0	-	100µM[quencher]	-
CCN(c1ccccc1)S(=O)(=O)c1ccc(Cl)c(NC(=O)CSc2ncn[nH]2)c1	0	0	0	0
